# Test results: PubChem BioAssay (NCATS)
# Inconclusive results are not listed. A call without a number means that no potency is given here. Activity calls are given as the source filed them. Unless noted, the call rests on the fitted dose curve; in most records, active means well fitted activation curve with a large enough effect; inconclusive means small, poorly fitted or top-dose-only effect; inactive means flat fitted curve, though single readings scatter.
# Key:
# [1] = Confirmation and Secondary Assay for Modulators of Hemoglobin Beta Chain Splicing at IVS2 654 locus (AID 910)
# Outline: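 HeLa cells stably carrying EGFP interrupted by mutant beta-globin IVS2-654 intron (CMV-driven) were treated with compound for 2 days at 37C; corrected splicing was scored as total peak GFP intensity per well (488 nm excitation, 500-520 nm emission).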
# [2] = Confirmation and Secondary Assay for Modulators of Hemoglobin Beta Chain Splicing at IVS2 705 locus (AID 930);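 further: HeLa cells stably expressing the EGFP-705 splicing reporter; GFP fluorescence per well restored by corrected splicing of the IVS2-705 intron in EGFP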
# Outline: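 HeLa cells stably carrying EGFP interrupted by mutant beta-globin intron 2 (IVS2-705) treated 2 days at 37C with compound; 500 nM antisense PNA as control. Correct splicing read as total peak GFP intensity per well by laser-scanning cytometry.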
# [3] = qHTS Assay for Identification of Small Molecule Agonists for Hypoxia Response Element Signaling Pathway (AID 914; active means well fitted activation curve with a large enough effect in the signal ratio, with a control signal flat, not every such curve was filed as active; the % refers to the signal ratio); details: ME-180 (cervical carcinoma) HRE-bla reporter, beta-lactamase ratio, CoCl2, 17 h; activation: stronger effect = higher value
# Outline: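 HRE-bla ME-180 cells with beta-lactamase reporter under hypoxia response element, compounds with EC50 CoCl2 for 17 hours at 37 C. CCF4 substrate, 460nm/530nm emission ratio gave %Activity; AC50 from titration series.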
# [4] = qHTS profiling of the MIPE4 collection as inhibitors of Plasmodium falciparum (3D7) proliferation (AID 743344; call rule not given here); details: P. falciparum 3D7 in erythrocytes, SYBR Green DNA fluorescence, 72 h; at 9.64 µM (top of the series)
# Outline: (§1)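 Parasite DNA was quantified by SYBR Green I fluorescence (ex 485, em 535 nm) after overnight lysis in saponin/Triton buffer at room temperature. Cultures at 0.3% parasitemia and 2.5% hematocrit were first exposed to compound for 72 h at 37 C; signals were normalised to artemisinin (0.29 uM) and vehicle wells.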
# [5] = qHTS profiling of the MIPE4 collection as inhibitors of Plasmodium falciparum (DD2) proliferation (AID 743345; call rule not given here); details: P. falciparum Dd2 in erythrocytes, SYBR Green DNA, 72 h; at 9.64 µM (top of the series)
# Outline: as §1
# [6] = qHTS profiling of the MIPE4 collection as inhibitors of Plasmodium falciparum (DD2) proliferation (Rep 2) (AID 743346; call rule not given here); details: P. falciparum Dd2 in erythrocytes, SYBR Green DNA, 72 h; at 9.64 µM (top of the series)
# Outline: as §1
# [7] = qHTS profiling of the MIPE4 collection as inhibitors of Plasmodium falciparum (HB3) proliferation (AID 743347; call rule not given here); details: P. falciparum HB3 in erythrocytes, SYBR Green DNA, 72 h; at 9.64 µM (top of the series)
# Outline: as §1
smiles,measurement,setting,value
CC(=O)N[C@H](CS)C(=O)O,Potency,[1],inactive
same,Potency,[2],inactive
Cc1noc(C)c1-c1nc(Nc2ccncc2)c2ccccc2n1,Potency,[1],inactive
same,Potency,[2],inactive
CO/N=C(\C(=O)N[C@@H]1C(=O)N2C(C(=O)O)=C(COC(N)=O)CS[C@@H]12)c1ccco1,activation,[3],3.41% (inactive)
CO[C@H]1C=CO[C@]2(C)Oc3c(C)c(O)c4c(O)c(c5c(c4c3C2=O)NC2(CCN(CC(C)C)CC2)N=5)=NC(=O)C(C)=CC=C[C@@H](C)[C@@H](O)[C@@H](C)[C@@H](O)[C@@H](C)[C@@H](OC(C)=O)[C@@H]1C,"parasite growth, % of DMSO control",[4],68.3%
same,"parasite growth remaining, % of DMSO control (lower = more inhibition)",[5],68.3%
same,"parasite growth, % of control (lower = inhibition)",[6],36%
same,"growth, % of control",[7],93.1%
COc1ccc([C@@H]2CC(=O)c3c(O)cc(O[C@H]4O[C@@H](CO[C@H]5O[C@@H](C)[C@@H](O)[C@@H](O)[C@@H]5O)[C@@H](O)[C@@H](O)[C@@H]4O)cc3O2)cc1O,activation,[3],-3.87% (inactive)
N#Cc1cccc(-c2cncnc2-n2ccnc2)c1,Potency,[1],inactive
same,Potency,[2],inactive
CN(C)c1ccc(-c2nccc(NCc3ccccc3)n2)cc1,Potency,[1],inactive
COc1cc2c(cc1OC)-c1cc3ccc(OC)c(OC)c3c[n+]1CC2,Potency,[1],inactive
same,Potency,[2],inactive
CC(C)(N=NC(C)(C)C(=N)N)C(=N)N,Potency,[1],inactive
same,Potency,[2],inactive
C[C@@H]1Cc2ccccc2N1NC(=O)c1ccc(Cl)c(S(N)=O)c1 (stereo partly drawn),activation,[3],7.68% (inactive)
